PubChem BioAssay (EPA / NIEHS)
Activity calls are given as the source filed them. How the source made its calls: active means hit-call score of the fitted dose curve at least 0.9, where 1 is the maximum; inactive means score below 0.9.

Columns and labels:
[1] = ATG_CMV_CIS: Attagene CIS-FACTORIAL HepG2 Assay for human CMV (Internal Marker) (AID 2282928); details: HepG2 CMV promoter reporter, transcription factor profiling; actives raise or lower the signal;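 further: endpoint acts as a background internal control marker rather than a target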
In short: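 Fluorescence intensity of RT-PCR-derived reporter fragments, resolved by capillary electrophoresis, gives the signal. HepG2 liver cells bearing transfected cis-element reporters were treated 24 h; activity in either direction was fit relative to DMSO-treated controls.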

[2] = ATG_DR4_LXR_CIS: Attagene CIS-FACTORIAL HepG2 Assay for human Liver X Receptor (LXR), DR4 submotif (AID 2282929); details: HepG2 Attagene DR4 cis-reporter, mRNA transcription; actives raise or lower the signal
In short: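 Transiently transfected HepG2 liver cells; cis-regulated reporters; 24 h dosing. RT-PCR plus CE read-out of reporter mRNA. DMSO baseline, bidirectional curve fitting.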

[3] = biological target: Aryl hydrocarbon receptor (Homo sapiens) (UniProt P35869); test: ATG_Ahr_CIS: Attagene CIS-FACTORIAL HepG2 Assay for human Aryl Hydrocarbon Receptor (Ahr) (AID 2282930); details: HepG2 AhR cis-factorial reporter transcription; actives raise or lower the signal
In short: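 Transient MRTU transfection of HepG2 → 24 h compound exposure → total RNA, oligo(dT) RT → PCR, 6-FAM extension, HpaI cut → CE fluorescence. DMSO = baseline; bidirectional curve fit.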

[4] = ATG_AP_1_CIS: Attagene CIS-FACTORIAL HepG2 Assay for human Activator Protein 1 (AP-1) (AID 2282931); details: HepG2 Attagene cis-factorial AP-1 reporter mRNA; actives raise or lower the signal
In short: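 We transfected HepG2 cells transiently with a set of cis-regulated reporter transcription units, dosed them for 24 h, and quantified reporter mRNA via RT-PCR and capillary electrophoresis, scoring gain or loss of signal relative to DMSO.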

[5] = ATG_AP_2_CIS: Attagene CIS-FACTORIAL HepG2 Assay for human Activator Protein 2 (AP-2) (AID 2282932); details: HepG2 AP-2 cis-reporter, Attagene transcription factor profiling; actives raise or lower the signal
In short: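 Transiently transfected HepG2 cells are exposed to chemical for 24 h. Reporter transcripts are then measured as fluorescence following RT-PCR and capillary separation, and gain- or loss-of-signal is fitted relative to DMSO.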

[6] = ATG_BRE_CIS: Attagene CIS-FACTORIAL HepG2 Assay for human Bone Morphogenetic Protein (BMP) Response Element (BRE) (AID 2282933); details: HepG2 BMP response element reporter, Attagene transcription factor profiling; actives raise or lower the signal
In short: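 After a 24 h chemical treatment, transiently transfected HepG2 cells were lysed for RNA; reporter transcripts were quantified by fluorescent RT-PCR and capillary electrophoresis, normalised to DMSO.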

[7] = biological target: Retinoic acid receptor alpha (Homo sapiens) (UniProt P10276); test: ATG_DR5_RAR_CIS: Attagene CIS-FACTORIAL HepG2 Assay for human Retinoic Acid Receptor Alpha (RARE), DR5 submotif (AID 2282934); details: HepG2 Attagene cis-factorial RARE DR5 reporter, mRNA; actives raise or lower the signal;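 on AC50: reporter responds to endogenous RAR alpha beta and gamma in HepG2 not RARA alone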
In short: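 Transient MRTU transfection of HepG2; 24 h compound treatment; TriZol RNA, oligo(dT) RT, PCR, FAM labelling, capillary electrophoresis. Bidirectional fit vs DMSO. Endogenous TF activity at DR5 RARE.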

[8] = biological target: Transcription factor E2F1 (Homo sapiens) (UniProt Q01094); test: ATG_E2F_CIS: Attagene CIS-FACTORIAL HepG2 Assay for human E2F Transcription Factor 1 (AID 2282935); details: HepG2 Attagene cis-reporter, E2F reporter RNA transcripts; actives raise or lower the signal
In short: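 Fluorescent RT-PCR products, digested with HpaI for 2 h at 37 C, are separated by capillary electrophoresis. Source RNA comes from transfected HepG2 cultures treated for 24 h.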

[9] = ATG_E_Box_CIS: Attagene CIS-FACTORIAL HepG2 Assay for human Enhancer Box (E-box) (AID 2282936); details: HepG2 E-box cis-reporter transcription, actives raise or lower the signal
In short: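 Fluorescent reporter fragments separated by capillary electrophoresis gave the signal; mRNA came from HepG2 cells transfected with cis-element reporters and treated 24 h. Curves fitted bidirectionally relative to DMSO controls.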

[10] = ATG_M_61_CIS: Attagene CIS-FACTORIAL HepG2 Assay for M61 Transcription Factor (Internal Marker) (AID 2282937); details: HepG2 Attagene CIS-FACTORIAL M61 internal marker reporter; actives raise or lower the signal
In short: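 Multiplexed reporter mRNA assay, HepG2 human hepatoma cells, 24 h treatment. Signal: FAM-labelled, HpaI-digested RT-PCR fragments by CE. Fit: bidirectional, baseline DMSO.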

[11] = ATG_EGR_CIS: Attagene CIS-FACTORIAL HepG2 Assay for human Early Growth Response 1 (EGR1) (AID 2282938); details: HepG2 Attagene CIS-FACTORIAL EGR reporter mRNA; actives raise or lower the signal
In short: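 Multiplexed cis-reporter system in human hepatoma HepG2 cells, transiently transfected. Cells are dosed for 24 h; reporter transcripts are amplified, fluorescently tagged and sized by capillary electrophoresis, with DMSO as negative control.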

[12] = ATG_M_19_CIS: Attagene CIS-FACTORIAL HepG2 Assay for M19 Transcription Factor (Internal Marker) (AID 2282939); details: HepG2 Attagene CIS-FACTORIAL M19 internal marker reporter; actives raise or lower the signal
In short: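 In this multiplexed cell assay, transiently transfected HepG2 reporter units report endogenous transcription-factor activity; after 24 hours of treatment, labelled reporter cDNA fragments are quantified by capillary electrophoresis and fitted bidirectionally against DMSO.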

[13] = ATG_Ets_CIS: Attagene CIS-FACTORIAL HepG2 Assay for human Erythroblast Transformation Specific (ETS) (AID 2282941); details: HepG2 ETS cis-reporter transcription, actives raise or lower the signal
In short: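 Multiplexed reporter transcript profiling: HepG2, 24 h treatment, total RNA to cDNA, PCR, 6-FAM labelling, HpaI cut, capillary electrophoresis. Gain- or loss-of-signal fitted against DMSO.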

[14] = biological target: Hepatocyte nuclear factor 3-beta (Homo sapiens) (UniProt Q9Y261); test: ATG_FoxA2_CIS: Attagene CIS-FACTORIAL HepG2 Assay for human Forkhead box A2 (FOXA2) (AID 2282942); details: HepG2 cis-reporter transcription factor activity, 24 h; actives raise or lower the signal
In short: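 Multiplexed cis-element reporter assay in transiently transfected HepG2. Twenty-four hours post-dosing, RNA was reverse-transcribed, amplified, FAM-labelled, HpaI-digested and separated by CE. Activity gain or loss relative to DMSO.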

[15] = ATG_FoxO_CIS: Attagene CIS-FACTORIAL HepG2 Assay for human Forkhead box O (FoxO) (AID 2282943); details: HepG2 Attagene cis-reporter, FoxO element, mRNA; actives raise or lower the signal
In short: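 HepG2, transient MRTU transfection (cis element, endogenous TFs). Dose 24 h. TriZol RNA → oligo(dT) RT → PCR → 6-FAM primer extension → HpaI cut → CE. Gain/loss vs DMSO.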

[16] = ATG_GATA_CIS: Attagene CIS-FACTORIAL HepG2 Assay for human GATA Binding Protein (AID 2282944); details: HepG2 GATA cis-element reporter, Attagene multiplex mRNA; actives raise or lower the signal
In short: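 Measures endogenous transcription factor-driven reporter mRNA in HepG2 cells transiently carrying cis-regulated constructs. 24 h dosing; RNA via oligo(dT) reverse transcription, PCR, HpaI digestion, capillary electrophoresis; fitted relative to DMSO.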

[17] = ATG_GLI_CIS: Attagene CIS-FACTORIAL HepG2 Assay for human Zinc Finger Protein GLI1 (AID 2282945); details: HepG2, Attagene cis-factorial reporter mRNA, GLI element; actives raise or lower the signal
In short: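 Bidirectional curve fits relative to DMSO, using reporter mRNA levels from RT-PCR plus capillary electrophoresis. Cells were HepG2 transiently carrying cis-regulated reporter constructs, harvested 24 h after dosing.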

[18] = ATG_ERE_CIS: Attagene CIS-FACTORIAL HepG2 Assay for Estrogen Response Element (ERE) (AID 2282940); details: HepG2 ERE cis-reporter, Attagene RNA transcript; actives raise or lower the signal
In short: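 Measuring endogenous transcription factor output, the assay doses transfected HepG2 cells for 24 hours and quantifies reporter transcripts by fluorescent RT-PCR and capillary electrophoresis, with DMSO as baseline.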

[19] = biological target: Bile acid receptor (Homo sapiens) (UniProt Q96RI1); test: ATG_IR1_CIS: Attagene CIS-FACTORIAL HepG2 Assay for human Nuclear Receptor Subfamily 1 Group H Member 4 (NR1H4), IR1 submotif (AID 2282946); details: IR1 reporter transcription, actives raise or lower the signal
In short: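 HepG2 cells transiently transfected with multiplexed cis-element reporter units read endogenous transcription factor activity. After 24 h compound exposure, reporter mRNA was quantified by RT-PCR, fluorescent labelling, HpaI digestion and capillary electrophoresis; bidirectional fitting versus DMSO baseline.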

[20] = ATG_GRE_CIS: Attagene CIS-FACTORIAL HepG2 Assay for human Glucocorticoid Response Elements (GRE) (AID 2282947); details: HepG2 GRE cis-reporter, Attagene multiplex mRNA; actives raise or lower the signal
In short: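 Multiplexed cis-reporter mRNA induction, HepG2, 24 h post-dose. RT-PCR, FAM-labelled, HpaI-digested amplicons by CE. Bidirectional fit vs DMSO.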

Measured: AC50

Sequence of Transcription factor E2F1 (Homo sapiens) (Q01094 whole entry, looked up): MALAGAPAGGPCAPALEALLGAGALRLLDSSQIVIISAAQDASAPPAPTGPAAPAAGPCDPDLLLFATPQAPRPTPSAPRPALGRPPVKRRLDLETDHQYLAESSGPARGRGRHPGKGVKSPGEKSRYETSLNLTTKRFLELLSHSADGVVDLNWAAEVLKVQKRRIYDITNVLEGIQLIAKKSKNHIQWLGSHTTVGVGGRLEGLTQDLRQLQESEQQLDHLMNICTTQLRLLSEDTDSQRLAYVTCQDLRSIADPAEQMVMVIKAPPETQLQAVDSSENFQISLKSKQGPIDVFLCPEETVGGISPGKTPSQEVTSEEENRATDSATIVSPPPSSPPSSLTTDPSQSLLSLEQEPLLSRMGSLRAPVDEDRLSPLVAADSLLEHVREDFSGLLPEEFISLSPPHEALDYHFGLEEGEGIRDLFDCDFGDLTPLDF
Sequence of Hepatocyte nuclear factor 3-beta (Homo sapiens) (Q9Y261 whole entry, looked up): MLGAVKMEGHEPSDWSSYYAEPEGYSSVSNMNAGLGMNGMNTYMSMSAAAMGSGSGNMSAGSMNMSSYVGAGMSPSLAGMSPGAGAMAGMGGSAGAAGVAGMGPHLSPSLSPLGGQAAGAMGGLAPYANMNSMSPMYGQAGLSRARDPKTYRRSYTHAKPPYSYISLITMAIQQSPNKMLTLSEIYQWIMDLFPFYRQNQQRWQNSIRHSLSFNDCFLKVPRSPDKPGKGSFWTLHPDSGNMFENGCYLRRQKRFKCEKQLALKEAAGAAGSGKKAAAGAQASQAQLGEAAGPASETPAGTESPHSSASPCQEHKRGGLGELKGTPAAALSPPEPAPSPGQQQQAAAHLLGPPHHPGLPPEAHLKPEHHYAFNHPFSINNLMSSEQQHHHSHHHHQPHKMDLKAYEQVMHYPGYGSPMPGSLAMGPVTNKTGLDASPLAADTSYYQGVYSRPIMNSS
Sequence of Aryl hydrocarbon receptor (Homo sapiens) (P35869 whole entry, looked up): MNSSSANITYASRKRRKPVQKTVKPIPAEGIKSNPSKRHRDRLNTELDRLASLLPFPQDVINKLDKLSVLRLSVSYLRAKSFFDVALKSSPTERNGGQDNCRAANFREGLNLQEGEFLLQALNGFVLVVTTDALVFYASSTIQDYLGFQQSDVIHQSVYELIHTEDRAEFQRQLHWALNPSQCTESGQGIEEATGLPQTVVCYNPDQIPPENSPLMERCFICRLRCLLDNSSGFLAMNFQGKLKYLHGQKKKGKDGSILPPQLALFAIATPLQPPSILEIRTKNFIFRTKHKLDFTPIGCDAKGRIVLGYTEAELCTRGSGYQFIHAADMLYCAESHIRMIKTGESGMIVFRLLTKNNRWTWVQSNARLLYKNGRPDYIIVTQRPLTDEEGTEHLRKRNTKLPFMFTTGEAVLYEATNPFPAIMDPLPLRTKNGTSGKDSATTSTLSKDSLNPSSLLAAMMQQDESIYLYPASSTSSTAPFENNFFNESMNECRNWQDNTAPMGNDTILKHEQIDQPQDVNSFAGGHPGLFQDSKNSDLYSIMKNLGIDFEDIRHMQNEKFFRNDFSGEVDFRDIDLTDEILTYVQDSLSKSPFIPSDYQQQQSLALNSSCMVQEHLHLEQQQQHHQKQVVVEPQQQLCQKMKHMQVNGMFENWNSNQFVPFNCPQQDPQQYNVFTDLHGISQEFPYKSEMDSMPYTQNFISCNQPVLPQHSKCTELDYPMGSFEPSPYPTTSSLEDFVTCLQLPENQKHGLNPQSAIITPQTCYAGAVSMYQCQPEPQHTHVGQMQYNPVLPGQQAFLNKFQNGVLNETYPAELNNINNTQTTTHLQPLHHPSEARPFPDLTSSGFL
Sequence of Retinoic acid receptor alpha (Homo sapiens) (P10276 whole entry, looked up): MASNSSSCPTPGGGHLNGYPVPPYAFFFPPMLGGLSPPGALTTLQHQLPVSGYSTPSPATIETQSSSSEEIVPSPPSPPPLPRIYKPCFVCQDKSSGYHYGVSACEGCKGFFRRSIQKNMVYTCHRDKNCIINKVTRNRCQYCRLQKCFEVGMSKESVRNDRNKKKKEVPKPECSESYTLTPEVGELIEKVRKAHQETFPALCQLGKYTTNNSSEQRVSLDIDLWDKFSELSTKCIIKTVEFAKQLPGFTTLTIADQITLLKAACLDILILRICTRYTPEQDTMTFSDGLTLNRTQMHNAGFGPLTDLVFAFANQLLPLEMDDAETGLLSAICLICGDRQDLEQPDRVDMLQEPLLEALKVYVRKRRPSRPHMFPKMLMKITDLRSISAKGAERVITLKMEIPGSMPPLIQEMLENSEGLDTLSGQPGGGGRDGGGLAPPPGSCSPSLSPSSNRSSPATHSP
Sequence of Bile acid receptor (Homo sapiens) (Q96RI1 whole entry, looked up): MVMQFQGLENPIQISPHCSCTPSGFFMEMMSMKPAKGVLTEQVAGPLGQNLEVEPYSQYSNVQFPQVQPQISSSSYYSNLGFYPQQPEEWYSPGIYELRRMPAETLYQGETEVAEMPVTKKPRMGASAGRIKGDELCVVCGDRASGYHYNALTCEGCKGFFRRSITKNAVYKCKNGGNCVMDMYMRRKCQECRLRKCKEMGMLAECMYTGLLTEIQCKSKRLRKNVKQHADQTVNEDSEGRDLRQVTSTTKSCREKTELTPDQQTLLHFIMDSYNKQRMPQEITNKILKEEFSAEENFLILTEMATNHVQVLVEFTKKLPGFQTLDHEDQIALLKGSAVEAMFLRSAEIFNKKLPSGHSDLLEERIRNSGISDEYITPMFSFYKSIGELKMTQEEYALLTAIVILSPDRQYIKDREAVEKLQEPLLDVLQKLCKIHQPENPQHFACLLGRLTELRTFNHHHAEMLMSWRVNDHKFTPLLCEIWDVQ

Oc1ccc(Cc2ccc(O)cc2)cc1
active: [1] 77.1 µM
not listed: [18] | [19] | [20]
inactive: all other assays above

CCCCCCCCCCCCN(C)C
active: [1] 33.4 µM | [2] 50.9 µM | [5] 33.4 µM | [7] 57.4 µM | [9] 7.96 µM | [11] 53.9 µM | [19] 47.8 µM
not listed: [14] | [15]
inactive: all other assays above

CCOC(=O)CC(=O)CCl
active: [1] 65.7 µM | [2] 61.6 µM | [4] 75.2 µM | [5] 44 µM | [9] 128 µM | [11] 32.2 µM | [13] 26.4 µM | [17] 26.1 µM
not listed: [14] | [19]
inactive: all other assays above

Cc1ccc2nc3sc(=O)sc3nc2c1
active: [2] 22.4 µM | [5] 9.68 µM | [6] 25 µM | [7] 6.63 µM | [13] 45.9 µM | [14] 11.9 µM | [15] 6.07 µM | [16] 29.9 µM
not listed: [18] | [19] | [20]
inactive: all other assays above

CCCCN(CCCCO)N=O
active: [18] 3.06 µM
not listed: [14] | [19]
inactive: all other assays above

CC(C)C(C)(N)C#N (stereo not drawn)
active: [7] 46.9 µM
not listed: [18]
inactive: all other assays above

C=CCc1ccccc1O
active: [18] 29.2 µM
not listed: [14] | [15]
inactive: all other assays above

C=CCOC(F)(C(F)(F)F)C(F)(F)F
not listed: [14] | [19]
inactive: all other assays above
